Rab9 prom act: activates the Rab9 promoter. Huh7 Rab9 promoter-luciferase reporter, luminescence, 24 h. Potency, µM (doses to about 9.22 µM), without a hit: top-dose activation, negative = inhibition, actives largely listed as activators. actives 2.8% (n = 320,000); note: % of control where 0% means no effect; nearly all actives have a fitted effect of over 60% in size
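Quantitative HTS format; Huh7 Rab9-luciferase reporter cells (1500/well) receive compound 2 h post-plating, incubate 24 h at 37 °C, then get luciferase reagent for 10 min before luminescence reading.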
FLuc modulator: counter-screen for miR-21 project: firefly luciferase inhibitors or activators | actives 6.9% (n = 360,000) | AID 588342 | Potency, µM (doses to about 57.5 µM), without a hit: at the top dose activity change, negative = inhibition, actives largely listed as inhibitors | purified FLuc, Km substrates, luminescence inhibition | P08659;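 note: plate controls were vehicle for no effect and reference inhibitor for full effect; nearly all actives have a fitted effect of over 55% in size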
Target sequence (P08659 whole entry, looked up): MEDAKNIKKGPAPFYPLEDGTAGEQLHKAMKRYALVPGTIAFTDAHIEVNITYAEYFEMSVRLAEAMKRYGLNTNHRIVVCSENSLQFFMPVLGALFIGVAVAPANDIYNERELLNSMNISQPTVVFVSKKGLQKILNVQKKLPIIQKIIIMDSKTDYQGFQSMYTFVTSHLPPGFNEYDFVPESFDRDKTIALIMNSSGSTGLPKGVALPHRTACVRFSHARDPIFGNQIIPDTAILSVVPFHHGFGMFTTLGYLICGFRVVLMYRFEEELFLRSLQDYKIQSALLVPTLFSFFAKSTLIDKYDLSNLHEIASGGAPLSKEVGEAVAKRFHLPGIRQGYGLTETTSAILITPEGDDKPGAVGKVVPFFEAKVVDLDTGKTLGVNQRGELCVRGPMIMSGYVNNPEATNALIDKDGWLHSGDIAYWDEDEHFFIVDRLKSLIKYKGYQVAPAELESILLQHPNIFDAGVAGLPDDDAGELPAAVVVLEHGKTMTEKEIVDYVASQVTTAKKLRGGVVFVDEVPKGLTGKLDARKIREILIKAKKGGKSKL
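Purified P. pyralis luciferase (10nM final) with 10uM D-luciferin and 10uM ATP (Km levels) in 50mM Tris acetate pH 7.5, 10mM Mg acetate, 0.01% Tween-20, 0.05% BSA; qHTS 6-point titration, ~60 µM downward; luminescence read.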
ELG1 genotoxic: genotoxicity induction in ELG1-luciferase HEK293T cells | HEK293T ELG1-luciferase reporter, luminescence, 16 h | Potency, µM (series often up to 46 µM), inactives show at the highest dose activity change, positive = activation, hits mostly activators | actives 1.3% (n = 330,000) | AID 504466; note: % of control where 0% means no effect; nearly all actives have a fitted effect of over 60% in size
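After overnight (16 hr) compound treatment at 37 °C, ELG1-luciferase HEK293T cells were lysed with ONE-Glo; luminescence quantified 30 min later at room temperature.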
NPC1 prom act: activators of NPC1 promoter; Huh7 NPC1 promoter luciferase reporter, 24 h; Potency, µM (highest dose often 9.22 µM), for the others: at the highest dose activation, usual class: activators; actives 2.4% (n = 320,000); note: % of control where 0% means no effect; nearly all actives have a fitted effect of over 60% in size
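In 1536-well qHTS, Huh7 cells harboring an NPC1 promoter–luciferase construct received compound for 24 h; activation was quantified by luminescence following luciferase reagent addition.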
uPA generation: inhibitors of cell surface uPA generation | cell surface uPA generation assay, qHTS | actives 0.31% (n = 330,000) | AID 540303 | Potency, µM (titrated, usually from 38.3 µM), inactives show at the top dose activity change, negative = inhibition, most hits filed as inhibitors; active = well fitted inhibition curve with a large enough effect; inconclusive = small, poorly fitted or top-dose-only effect; inactive = no such curve, though single readings can be large or run the other way; tested in mouse RAW 264.7 cells; note: % is set by controls: 0 for no effect and ±100 for the full control effect; nearly all actives have a fitted effect of over 55% in size
SMN2 splice enh: increases expression of the SMN2 splice variant; actives 2.8% (n = 210,000); Potency, µM (highest dose often 46.1 µM), for the others: at the highest dose activity change, positive = activation, hits mostly activators; AID 1458; HEK293 SMN2-luciferase splicing reporter, luminescence, 30-36 h; note: % of control where 0% means no effect; nearly all actives have a fitted effect of over 55% in size
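HEK293 cells carry an SMN2 […]–luciferase reporter in which exon 7 inclusion puts luciferase in frame. Cells were plated 10-12 h before compound addition, then incubated 30-36 h at 37C. ONE-Glo luminescence was read; sodium butyrate at 4.5 mM final served as control.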
* = called active by the depositor; ? = inconclusive; . = no result shown; [ ] = dose if it differs, or a comment. Most compounds without a hit are left out; they make up all but 7.3% or so of the library. Unless noted, calls come from the whole dose curve; as a rule, active = well fitted curve in the direction sought with a large enough effect; inconclusive = small, poorly fitted or top-dose-only effect, or another doubt; inactive = no such curve, though single readings can be large; an effect the other way counts as inactive or inconclusive. Potency is the fitted concentration of half-maximal effect.

SMILES | Rab9 prom act | FLuc modulator | ELG1 genotoxic | NPC1 prom act | uPA generation | SMN2 splice enh
O=C(Nc1nc(-c2ccccn2)cs1)C12CC3CC(CC(O)(C3)C1)C2 | 3.16µM* | 6.75µM* | ? | 2.24µM* | -12.4% | 11.2µM*
Cc1ccc(Nc2nc(N/N=C\c3ccc4c(c3)OCO4)nc(N3CCOCC3)n2)cc1 | 0.0% | -4.3% | -12.3% | 0.7% | -3.8% | -35.9%
O=C(NCc1cccc(F)c1)c1cccc(NC(=O)c2nsc3ccccc23)c1 | . | 8.49µM* | . | . | . | .
Cc1ccc(C(=O)Nc2nc3c(s2)CCCC3)o1 | 1µM* | 1.69µM* | 1.16µM* | 3.16µM* | -8.6% | 14.1µM*
CC(=O)NC(CC(=O)O)C(=O)O (stereo not drawn) | 0.3% | 4.8% | -6.8% | -9.1% | -10.0% | 5.7%
COC(=O)CC1c2ccccc2C(Cc2ccc(OC)cc2)C(C)N1C(=O)OC (stereo not drawn) | . | . | . | . | . | -6.2%[9.22 µM]
Oc1ccc(Cl)cc1-c1cc(-c2ccccc2)n[nH]1 | -4.0% | ? | 12.2% | -7.5% | -1.2% | 15.9%
CCc1cc(C(=O)N2CCCC(CCC(=O)N3CCN(c4ccccn4)CC3)C2)no1 (stereo not drawn) | -19.3% | -3.6% | -4.5% | -2.7% | -4.0% | .
Cc1ccc(NC(=O)c2sccc2C)cc1S(=O)(=O)N(C)C | 0.9% | 19µM* | 4.8% | 10.1% | -0.4% | 20.0%
CCOC(=O)C1OC1C(=O)NC(CC(C)C)C(=O)NCCC(C)C (stereo not drawn) | . | . | . | . | . | -11.0%
CC(=O)c1cccc(NC(=O)C(CC(C)C)NS(=O)(=O)c2ccc3c(c2)CCN3C(C)=O)c1 (stereo not drawn) | . | -4.9% | . | . | . | 3.5%
O=C(CN1C(=O)S/C(=C\C=C\c2ccccc2)C1=O)Nc1cccc(O)c1 | ? | 12µM* | ? | 21.4% | -6.5% | 71.4%
CN(C)c1ccc(-c2n[nH]c(=S)n2-c2ccccc2)cc1 | -16.6% | -8.4% | -1.8% | -0.4% | -6.3% | 9.4%
Cn1cccc1C(=O)C(=O)Nc1ccc(Cl)cc1 | 0.501µM* | 1.9µM* | ? | 0.794µM* | 1.4% | 10µM*
COc1ccc2c(=O)cc(-c3ccccc3F)oc2c1 | ? | 21.3µM* | ? | ? | ? | .
CCNC(=O)c1ccccc1-c1nc(-c2ccccc2OC)no1 | 1.3% | ? | -9.9% | 2.3% | -3.7% | .
COc1cc(OC)cc(C(=O)Nc2nc3ccccc3[nH]2)c1 | ? | 10.7µM* | ? | 20.8% | -7.2% | ?
N/C(=N\OC(=O)Cc1ccccc1)c1cccnc1 | -3.5% | -1.9% | 3.2% | -4.0% | 12.0% | -12.4%
O=C(CSc1ncc(S(=O)(=O)c2ccc(Br)cc2)c(=O)[nH]1)NCc1ccc(Cl)cc1 | . | 8.49µM* | . | . | . | 4.5%
COc1ccccc1NC(=O)COC(=O)c1cc2c(s1)CCC2 | 2.9% | 8.49µM* | -0.4% | -2.8% | 0.8% | .
Cc1ccc(NC(=O)CCc2c(C)nn(-c3ccc(N4CCCCC4)nn3)c2C)cc1 | ? | 10.7µM* | 9.7%[9.26 µM] | 1.58µM* | -2.8% | .
CC1CCN(C(=O)Cn2cnc3c(cnn3C(C)(C)C)c2=O)CC1 | 3.16µM* | ? | ? | ? | -3.1% | 15.8µM*
COc1cccc(/C=N/NC(=S)Nc2cccc(S(=O)(=O)N(C)C)c2)c1 | -0.6% | ? | -7.6% | 7.5% | -7.2% | .
Cc1cc(C(=O)CSc2nnc(-c3ccccc3)n2-c2ccccc2)c(C)n1-c1ncn[nH]1 | -10.3% | -1.0% | 4.2% | 3.6% | 0.2% | 4.1%
COc1ccccc1OCC(=O)N/N=C/c1cccc2cccnc12 | -5.3% | -18.3% | -1.0% | -3.5% | -7.2% | .
SMILES | Rab9 prom act | FLuc modulator | ELG1 genotoxic | NPC1 prom act | uPA generation | SMN2 splice enh
O=C(COC(=O)c1cnccn1)NC1CCCc2ccccc21 (stereo not drawn) | . | . | -1.5% | . | -16.6% | .
COc1cccc2cc(NC(=O)C3CCCCC3)c(=O)oc12 | 1.78µM* | ? | ? | 3.16µM* | . | ?
CCOC(=O)c1c(C)c(C(=O)Nc2ccc3c(c2)OCO3)c(C)n1C | 0.6% | -13.4% | 2.2% | 4.9% | 6.0% | -28.5%
O=C(Nc1nsc(-c2ccccc2)n1)c1cccs1 | 1.12µM* | 4.26µM* | 0.581µM* | 1.58µM* | -9.2% | 3.16µM*
O=C(O)c1ccccc1/C=N/NC(=O)c1cc(-c2ccco2)nc2ccccc12 | 13.5% | 0.953µM* | -1.5% | -5.0% | -3.3% | .
Cn1c(SCC(=O)c2ccc(F)cc2)nnc1-c1ccccc1Br | . | ? | . | . | . | -7.3%
COc1ccc(F)cc1S(=O)(=O)n1cc(C)nc1-c1ccccc1 | 0.6% | -1.5% | -0.1% | 0.7% | 0.1% | 3.55µM*

Screening data as filed in PubChem.
